For 13 compounds, outcome results are on record in PubChem BioAssay (NCATS).

Results filed as inconclusive are left out. Calls of active or inactive are those of the source. The call rests on the fitted dose curve; in most records, active means well fitted cell-killing curve with a large enough effect; inconclusive means small, poorly fitted or top-dose-only effect; inactive means flat fitted curve, though single readings scatter.

A short description of this experiment: Cell Viability - LYMP2-015 (AID 971). Further: nearly all actives have a fitted effect of over 55% in size. The conditions noted are these: LYMP2-015 lymphoblastoid cell viability; series mostly up to 92.2 µM. An excerpt: NIH Chemical Genomics Center [NCGC]
NIH Molecular Libraries Screening Centers Network [MLSCN]
National Institutes of Environmental Health Sciences [NIEHS]
National Toxicology Program [NTP]
We have developed a 1536-well cell-based assay for quantitative high throughput screening (qHTS) against a number of cell lines to determine in vitro cytotoxicity of small molecules. This particular assay uses a human lymphoblastoid cell line (LYMP2-015) purchased from Coriell Institute for Medical Research.
NCGC Assay Protocol Summary:
The CellTiter-Glo luminescent cell viability assay (Promega) is a homogeneous method to measure the number of viable cells in culture. The end point readout of this assay is based on quantitation of intracellular ATP, an indicator of metabolic activity, using the luciferase reaction. Luciferase catalyzes the oxidation of beetle Luciferin to oxyluciferin and light in the presence of ATP. The luminescent signal is proportional to amount of ATP present.
Using the CellTiter-Glo luminescent cell viability assay, the amount of cellular ATP was measured in the lymphoblastoid cell line with complete culture medium following compound treatment for 24 hours. The assay was performed in opaque white Kalypsys 1536-well plates. In the screen, tetraoctylammonium bromide was used as positive control. Library compounds were measured for their ability to cause acute toxicity in the cell line, as reflected by a decrease in intracellular ATP levels, in a concentration-dependent manner. […] AC50 values were determined from concentration-response data modeled with the standard Hill equation.
qHTS protocol for CellTiter Glo lymphoblastoid cellular assay
[Step] [Parameter] [Value] [Description]
1. Reagent; 5 uL; 2500 lymphoblastoid cells/well
2. Time; 5 hr; 37 C incubation
4. Controls; 23 nL; Tetraoctylammonium bromide 6.4pM to 92 uM
5. Time; 24 hr; 37 C incubation
6. Reagent; 5 uL; CellTiter Glo reagent
7. Time; 30 min; Room Temperature
8. Detection; Luminescence; Viewlux plate reader
Keywords: cell viability, cytotoxicity, lymphoblastoid cell line, luminescence, NTPHTS, NTPHTS_NCGC, NIEHS, DSSTox, MLSMR, MLSCN, NIH Roadmap, qHTS, NCGC
In the case of `COc1ccc(C(=O)c2ccccc2)c(O)c1`, the compound was called inactive.

In the case of `COc1cc([C@H]2Oc3cc([C@H]4Oc5cc(O)cc(O)c5C(=O)[C@@H]4O)ccc3O[C@@H]2CO)ccc1O`, the compound was classed as inactive.

On to `COc1ccc(C(Cl)=C(c2ccc(OC)cc2)c2ccc(OC)cc2)cc1`, for which the compound was classed as inactive.

Regarding `C/C=C/c1ccc(O)c(OC)c1`, the outcome was inactive.

For `CCOc1ccccc1C(N)=O`, the call was inactive.

For the compound `CCOc1ccc(NC(C)=O)cc1`, the call was inactive.

In the case of `O=C(O)c1ccc(S(=O)(=O)N(Cl)Cl)cc1`, the compound was called inactive.

On to `C=C[C@H]1CN2CC[C@H]1C[C@@H]2[C@@H](O)c1ccnc2ccc(OC)cc12`, for which the compound was called inactive.

For `OC[C@H]1O[C@@H]2O[C@H]3[C@H](O)[C@@H](O)[C@@H](O[C@H]4[C@H](O)[C@@H](O)[C@@H](O[C@H]5[C@H](O)[C@@H](O)[C@@H](O[C@H]6[C@H](O)[C@@H](O)[C@@H](O[C@H]7[C@H](O)[C@@H](O)[C@@H](O[C@H]8[C@H](O)[C@@H](O)[C@@H](O[C@H]1[C@H](O)[C@H]2O)O[C@@H]8CO)O[C@@H]7CO)O[C@@H]6CO)O[C@@H]5CO)O[C@@H]4CO)O[C@@H]3CO`, the compound was called inactive.

For the compound `NCCNc1cccc2ccccc12`, the outcome was inactive.

For `NC(=O)c1ccccc1O`, the call was inactive.

`CCCN(CCC)S(=O)(=O)c1ccc(C(=O)O)cc1`: the result was inactive.

For the compound `CCCCC(CC)COC(=O)c1ccc(N(C)C)cc1` (stereo not drawn), the compound was called inactive.
